# Assay outcomes deposited in PubChem BioAssay by National Center for Advancing Translational Sciences (NCATS).
# Rows were chosen to be rich in hits. Some 8.8% of all compounds tested hit in one or more screens of this group.
# IL-1B inflam inh: blocks inflammasome-driven IL-1 beta release. THP-1 LPS/ATP IL-1B secretion, AlphaLISA, 16 h; stronger effect = lower value. activity change, % at 57.5 µM. actives 4.7% (n = 360,000); in the data active = activity change below about -50%; inconclusive = mostly about -30% to -49%
#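 THP-1 cells pretreated 1 hr with compounds (up to 57.5 uM final), then stimulated with LPS (250 ng/mL final) plus ATP (1.25 mM final); secreted IL-1B measured by AlphaLISA after 16 hr, decreased signal indicating inhibition.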
# KB-3-1 tox: kills parental KB-3-1 adenocarcinoma cells | KB-3-1 viability, CellTiter-Glo ATP luminescence, 72 h | Potency, µM (doses to about 46.1 µM), hits mostly cytotoxic | actives 1.4% (n = 400,000) | AID 1347075; also: potency is read from the fitted curve at half-maximal effect; nearly all actives have a fitted effect of over 60% in size
#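 Viability of parental KB-3-1 cells, measured by CellTiter-Glo luminescence, followed a 72 h incubation at 37 °C with pinned compounds in phenol-red-free DMEM containing 10% FBS.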
# HT1080-NT tox: kills 2HG-producing HT-1080-NT fibrosarcoma cells | Potency, µM (doses to about 46.1 µM), without a hit: top-dose activity, negative = less viability, actives largely listed as cytotoxic | HT-1080-NT fibrosarcoma viability, CellTiter-Glo ATP luminescence, 48 h | actives 1.6% (n = 360,000);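 also: NT is the 2HG producing partner of a matched IDH1 knockdown line; potency is read from the fitted curve at half-maximal effect; 0% = DMSO-treated cells and -100% = media-only wells without cells; nearly all actives have a fitted effect of over 55% in size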
#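 HT-1080-NT fibrosarcoma cells (2HG-overproducing), 750 cells/well in RPMI with 5% FBS, dosed after 2 h and incubated 48 h at 37C. CellTiter-Glo luminescence normalized to DMSO and no-cell wells; concentration-response curves fitted and classed.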
# HT1080 IDH1KD tx: kills HT-1080 cells with IDH1 knockdown | HT-1080 IDH1 knockdown viability, ATP luminescence, 48 h | Potency, µM (titrated, usually from 46.1 µM), without a hit: at the top dose activity, negative = toxicity, most hits filed as cytotoxic | AID 686971 | actives 2% (n = 360,000);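 also: potency is read from the fitted curve at half-maximal effect; 0% = DMSO wells and -100% = cell-free medium wells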
#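 Using the IDH1-knockdown HT-1080 line run in the same batch and compound series as the NT line, viability after 48 h at 37 °C was determined by CellTiter-Glo luminescence and expressed as % activity.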
# KB-V1 cytotox: KB-V1 MDR subline cytotoxicity. KB-V1 MDR cells viability, CellTiter-Glo, 72 h. Potency, µM (doses to about 46.1 µM), hits mostly cytotoxic. actives 3.4% (n = 400,000). AID 1347076; also: potency is read from the fitted curve at half-maximal effect; nearly all actives have a fitted effect of over 60% in size
#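 KB-V1 MDR subline cells in DMEM (phenol-red free, 10% FBS) exposed to compounds in qHTS concentration series for 72 h at 37 degrees C. Viability read by CellTiter-Glo luminescence; concentration-effect curves fitted after normalization and correction.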
# An asterisk follows results filed as active; i = inactive; ? = inconclusive; / = no result given; ! = not confirmed by another sample; [ ] = dose if it differs, or a comment. Unless noted, calls follow the shape of the dose curve; as a rule, active = well fitted curve in the direction sought with a large enough effect; inconclusive = small, poorly fitted or top-dose-only effect, or another doubt; inactive = no such curve, though single readings can be large; an effect the other way counts as inactive or inconclusive. Unless noted, % is scaled to controls: 0 for no effect and ±100 for the full control effect.
SMILES,IL-1B inflam inh,KB-3-1 tox,HT1080-NT tox,HT1080 IDH1KD tx,KB-V1 cytotox
Cc1ccc(-n2nc3c(N4CCC(C(=O)NCCc5ccco5)CC4)nnc(C)c3c2C)cc1,-17.8,i,?,?,i
Cc1ccccc1NC(=O)CSc1nc2c(oc3ccccc32)c(=O)n1Cc1ccco1,/,i,/,/,i
CCOc1ccc(NC(=O)CSc2ccc(-c3ccccn3)nn2)cc1,40.8,i,-1.7%,-4.6%,2.91µM*
COc1ccc(NC(=O)C2c3ccccc3OCC(=O)N2C2CC2)cc1 (stereo not drawn),10.7,i,19.1%,6.7%,?
CC[C@H](C)[C@@H]1OC(=O)[C@@H](C)[C@@H](CC)NC(=O)[C@H](C)N(C)C(=O)C(C)(C)C(=O)C(C)NC(=O)[C@H](Cc2ccccc2)N(C)C(=O)[C@H](C(C)C)N(C)C(=O)CNC(=O)[C@H](CC(C)C)N(C)C(=O)CNC1=O (stereo partly drawn),-28.8,1.16µM*,1.3µM*,0.92µM*,i
O=C(Cc1coc2cc3c(cc12)CCC3)NCC1(N2CCCCC2)CCCCC1,-82.3*,i,?,?,?
C=C(c1ccc2ccccc2n1)c1cccs1,/,11.6µM*,/,/,i
O=C(C[n+]1cccc(CNC(=O)c2ccc(OC(F)F)cc2)c1)c1ccccc1,-90.9*,i,-4.0%,10.8%,i
Cc1nc2c(-c3ccccc3)c(C)[nH]n2c(=O)c1Cc1ccccc1,83.5,?,-26.7%,?,?
O=C(O)/C=C\C(=O)Nc1ccc(N2CCN(c3ccc(Cl)c(Cl)c3)CC2)cc1,-71.1*,i,-18.4%,-4.3%,i
c1cncc(CNc2ncnc3sc4c(c23)CCCC4)c1,45.7,i,-19.3%,-12.6%,?
Cc1cc(C)c2nc(N(CCN(C)C)C(=O)c3ccc4ccccc4c3)sc2c1,0.0,i,?,?,?
C[C@H](CO)N1C[C@H](C)[C@@H](CN(C)S(=O)(=O)c2ccccc2)Oc2c(NC(=O)Nc3ccc4c(c3)OCO4)cccc2C1=O,-60.8*,i,0.7%,-3.8%,i
c1ccc(-c2ccc(-c3csc4ncnc(Sc5nnnn5-c5ccccc5)c34)cc2)cc1,/,i,/,/,i
COc1ccc(/C=C2/SC(=S)NC2=O)cc1OCc1ccccc1,13.9,i,-12.0%,-14.1%,i
O=C(NCc1cccc(Cl)c1)c1ccc2ccccc2n1,?,?,-4.5%,0.3%,i
COc1ccc(OC)c(NS(=O)(=O)c2ccc3c(c2)CCCN3C(=O)C2CCC2)c1,/,i,/,/,?
COc1cccc(C(=O)Nc2ncc3c(n2)CC(c2ccc(OC)cc2OC)CC3=O)c1 (stereo not drawn),16.5,?,7.94µM*,7.94µM*,5.17µM*
O=C(C(=O)N1CCN(c2ccccc2)CC1)c1ccccc1,-6.8,i,27.8%,18.5%,i
C=CC[n+]1ccc(/C=C2\C=Cc3cc(C)ccc3N2CC)c2ccccc21,-65.7*,8.2µM*,5.8µM*,4.11µM*,i
Cc1oc(-c2ccccc2Cl)nc1CSCC(=O)NC1CC1,-1.2,i,-27.8%,-27.7%,13µM*
CCN1CCN(c2nc(-c3ccccc3)c3ccccc3n2)CC1,?,i,13µM*,?,i
O=C1Cc2cc(S(=O)(=O)N3CCN(c4ccc(F)cc4)CC3)ccc2N1,/,i,/,/,i
CC1CC(C)(C)Nc2ccc(N=O)cc21 (stereo not drawn),-105.3*,i,14.6µM*,18.4µM*,i
CC(C)(C)OC(=O)N1CCN(C(=O)OCC2c3ccccc3-c3ccccc32)CC1C(=O)O (stereo not drawn),0.0,i,-4.8%,-0.6%,i
SMILES,IL-1B inflam inh,KB-3-1 tox,HT1080-NT tox,HT1080 IDH1KD tx,KB-V1 cytotox
O=[N+]([O-])c1ccc(N=Cc2ccc(Br)c([N+](=O)[O-])c2)cc1,-98.7*,?,?,-14.0%,?
CCCCOc1ccc(-c2nnn(CC(=O)NCCc3c[nH]c4ccccc34)n2)cc1,-20.4,i,-0.5%,-1.3%,16.4µM*
O=C(CCl)N1N=C(c2cccs2)CC1c1ccco1 (stereo not drawn),-99.7*,?,5.17µM*,4.11µM*,?
O=[N+]([O-])c1ccccc1Oc1cnc2ccccc2n1,7.2,i,-3.6%,-1.7%,i
CC(C)NC(=O)C1(C)CSCC(=O)N1C1CC1 (stereo not drawn),0.0,i,11.3%,8.4%,i
COc1ccc(/C(O)=C2/C(=O)C(=O)N(CCN3CCNCC3)C2c2cccc([N+](=O)[O-])c2)cc1 (stereo not drawn),-6.0,i,-5.0%,2.5%,i
CCC(C)NCCOc1ccc(C(C)(C)c2ccccc2)cc1 (stereo not drawn),-66.2*,?,18.4µM*,?,?
COc1cccc(-c2nc(-c3ccc(C(=O)O)cc3)no2)c1,/,i,/,/,i
Cc1ccc2nc(SCc3nc4c(cnn4-c4ccccc4)c(=O)[nH]3)[nH]c2c1,52.6,2.59µM*,6.9%,9.0%,2.31µM*
CCCCNC(=O)c1nc(-c2cccnc2OC)oc1-c1ccc(Cl)cc1,-3.0,i,16.7%,17.1%,?
NC(=S)N/N=C/c1ccc(-c2cc(Cl)cc(Cl)c2)o1,-18.0,i,4.8%,8.4%,?
CCn1c(=O)cc(SCC(=O)Nc2ccc3c(c2)OCO3)c2ccccc21,-20.0,i,-6.8%,?,16.4µM*
NS(=O)(=O)c1ccc(CCNc2ccn3nc(-c4ccccc4)cc3n2)cc1,-21.7,i,16.7%,13.5%,i
Cc1ccccc1COc1cccn2c(N(C)C(=O)CCC3CCCC3)c(C)nc12,-56.7*,i,?,?,i
C[C@H](CO)N1C[C@H](C)[C@@H](CN(C)S(=O)(=O)c2ccccc2)Oc2c(NC(=O)NC3CCCCC3)cccc2C1=O,-50.8*,i,-18.0%,-10.3%,i
O=C1/C(=C/c2cccs2)N=C(c2cccs2)N1Nc1ccccc1,-70.4*,?,-14.2%,-18.4%,i
COc1ccc2ccccc2c1CNCc1ccc(C)cc1,-91.7*,i,?,?,i
CCOc1cc(/C=C2/C(=O)ON=C2C)cc(Br)c1O,0.0,i,-1.2%,6.3%,i
Cc1ccc(C)c(OCCC(=O)Nc2cccc(S(=O)(=O)N3CCCCC3)c2)c1,?,i,0.3%,9.0%,14.6µM*
COC(=O)C1=CN(c2ccc(C)cc2)C(N)=C(C#N)C1c1ccccc1F (stereo not drawn),-11.6,?,-23.5%,?,?
Cc1c(C(=O)OC2CCCCC2)[nH]c2c1C(=O)CC(c1ccccc1)C2 (stereo not drawn),/,i,/,/,?
COc1cccc(/C=C2\SC(=S)N(CCC(=O)N3CCCCC3)C2=O)c1,0.0,?,0.0%,-0.8%,i
COc1ccc(Nc2c(C3CC3)nc3nc(C)cc(C)n23)cc1,51.9,?,6.8%,-11.2%,i
